Active and inactive are the calls of the source.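 Rule for the calls, unless noted: active = fluorescence slope after compound addition differing from the mean of all screened samples at 99.7% confidence, in either direction; inactive = the rest.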
target: Voltage-gated potassium channel subunit beta-2 (Rattus norvegicus) (UniProt P62483); assay: KvBeta positive modulators, primary screen, biochemical, NADPH fluorescence (AID 623;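 active = NADPH fluorescence slope more negative than the mean of all samples by about 3 SD, 99.7% confidence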;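 note: fluorescence intensity change per second fitted from 20 to 320 s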); details: Recombinant KvBeta, NADPH fluorescence decrease slope, 10 min; at 10 µM; hits give low values
Sequence (P62483 whole entry, looked up): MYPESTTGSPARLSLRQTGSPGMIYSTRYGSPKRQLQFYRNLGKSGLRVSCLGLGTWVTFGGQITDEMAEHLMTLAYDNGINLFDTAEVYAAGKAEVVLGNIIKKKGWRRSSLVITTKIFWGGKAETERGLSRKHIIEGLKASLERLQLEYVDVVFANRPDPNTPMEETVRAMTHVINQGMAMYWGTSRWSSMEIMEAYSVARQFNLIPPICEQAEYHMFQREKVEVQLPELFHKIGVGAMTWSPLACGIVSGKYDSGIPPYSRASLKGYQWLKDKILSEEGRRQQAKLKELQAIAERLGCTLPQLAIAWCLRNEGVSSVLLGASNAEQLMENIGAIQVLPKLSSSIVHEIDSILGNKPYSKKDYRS

NADPH fluorescence slope, inactive:
Cn1c(SCc2ccccc2)nnc1C1CCCNC1 (stereo not given) 1.3e-05
Cc1c(NC(=O)c2ccc(COc3ccc4ccccc4c3)o2)c(=O)n(-c2ccccc2)n1C -2.6e-05
CCOc1ccccc1-n1c(SCC(=O)NCc2ccco2)nnc1-c1ccncc1 3.6e-05
COc1ccc(/C=N/n2cnnc2SCc2ccc(OC)cc2)cc1 -4.9e-05
CCN(CCCNC(=O)C1CCCN(S(=O)(=O)c2cnc[nH]2)C1)c1ccccc1 (stereo not given) -2.4e-05
COc1cc(Cn2c(-c3nonc3N)nc3ccccc32)ccc1C -1.7e-05
C(/CCc1ccccc1)=N\n1cnnc1 -5.3e-05
Clc1ccc(OCCCn2cncn2)cc1Cl 5.3e-06
Cn1c(=O)c2c(nc(CN3CCc4ccccc4C3)n2Cc2cccc(Cl)c2)n(C)c1=O -4.8e-05
c1ccc(N=P(c2nc3ccccc3o2)(N2CCOCC2)N2CCOCC2)cc1 -1.9e-05
CN1C(=O)C(O)(CC(=O)c2ccc(F)cc2)c2cc(Br)ccc21 (stereo not given) -7.2e-05
O=C(c1ccc(Br)cc1)N1CCN(S(=O)(=O)c2ccccc2)CC1 -9.2e-07
O=C(CN1CCN(C2CCCCC2)CC1)Nc1ccccc1-c1ccccc1 -3.4e-05
CC1CCCC(N2CCN(C(=O)c3ccc(F)cc3)CC2)C1 (stereo not given) -4.9e-05
O=C(Nc1ccccc1C(=O)N1CCOCC1)c1cccc(S(=O)(=O)N2CCCC2)c1 4.9e-06
O=C(Nc1cc(C(F)(F)F)ccc1Cl)C1CCN(c2nnc(-n3cccc3)s2)CC1 -5.6e-05
CC(C)c1ccc(C(O)c2cnc(C(C)C)n2C)cc1 (stereo not given) -3.1e-05
CCOc1cccc(-c2nnc3n2N=C(c2cc(OC)ccc2OC)CS3)c1 -2.7e-06
CCOC(=O)N1CCC(N2C(=O)c3ccccc3C2Nc2cccnc2)CC1 (stereo not given) 4.7e-06
CCn1ncc(C2=NOC(C(=O)Nc3ccc4c(c3)OCO4)C2)c1C (stereo not given) -0.000277
O=C(NCc1nc2ccccc2[nH]1)c1ccco1 -5.6e-05
C=CCSc1nnc(Cc2c(C)[nH]c3ccccc23)o1 -6e-05
COCCn1c(CN2CCN(c3ccccc3F)CC2)nc2c1c(=O)n(C)c(=O)n2C -2.3e-05
O=C(Nc1cccc(NC(=O)c2ccco2)c1)c1ccc2c(c1)OCO2 2.7e-06
CCOC(=O)N1CCN(Cc2nc3c(c(=O)[nH]c(=O)n3C)n2Cc2cc(C)ccc2C)CC1 -5.3e-05

target: Alpha-2C adrenergic receptor (Homo sapiens) (UniProt P18825); assay: modulators of alpha2C/GIRK thallium flux, primary screen, cell-based, HEK293 alpha2C/GIRK1/2 (AID 624); details: thallium flux BTC fluorescence, at 10 µM, actives lie on both sides;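 note: slope of fluorescence ratio to pre-addition baseline per second over 15 to 24 s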
Sequence (P18825 whole entry, looked up): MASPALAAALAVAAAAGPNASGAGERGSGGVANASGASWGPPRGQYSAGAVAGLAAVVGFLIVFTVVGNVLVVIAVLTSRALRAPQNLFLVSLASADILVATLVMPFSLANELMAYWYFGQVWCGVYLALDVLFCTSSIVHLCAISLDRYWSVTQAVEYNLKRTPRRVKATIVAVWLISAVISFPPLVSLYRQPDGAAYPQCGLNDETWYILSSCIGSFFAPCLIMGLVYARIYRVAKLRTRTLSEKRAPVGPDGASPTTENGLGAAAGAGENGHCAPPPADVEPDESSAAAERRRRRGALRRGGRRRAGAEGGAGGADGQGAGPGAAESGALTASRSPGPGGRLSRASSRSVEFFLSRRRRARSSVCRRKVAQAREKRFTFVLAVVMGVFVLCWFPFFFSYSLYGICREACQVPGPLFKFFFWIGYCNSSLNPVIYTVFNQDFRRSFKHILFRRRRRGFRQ

slope, inactive:
Cc1cc(C)n(-c2ccc(N3CCOCC3)nn2)n1 0.0039
O=C(Nc1ccc(S(=O)(=O)N2CCc3ccccc32)cc1)c1ccc2c(c1)OCO2 0.0108
Cc1ccc2occ(CN3CCN(c4ccccc4)CC3)c(=O)c2c1 0.00585
Cc1ccc(S(=O)(=O)N2CCN(C(=O)CSC3CCCC3)CC2)c(C)c1 0.00451
Nc1nonc1-n1nnc(C(=O)c2ccccc2)c1-c1ccccc1 0.00623
COc1cc(C2c3c(n[nH]c3C)C(=O)N2c2ccc(C)cc2)ccc1O (stereo not given) 0.00346
CC(C)(C)n1nnnc1CN(Cc1ccco1)Cc1cc2cc3c(cc2[nH]c1=O)OCO3 0.00513
COc1ccccc1N1CCN(S(=O)(=O)CC23CCC(CC2=O)C3(C)C)CC1 (stereo not given) 0.00394
CC1(C)CC(=O)C=C(NCCN2CCN(C(=O)Nc3ccccc3)CC2)C1 0.0067
Cc1ccccc1OCc1nnc(SCC(=O)NCc2ccccc2)n1C 0.00575
CCN(CC(=O)O)S(=O)(=O)c1cc(Cl)ccc1Cl 0.00473
COC(=O)C1CCN(C(=O)CN2C(=O)NC(CCc3ccccc3)C2=O)CC1 (stereo not given) 0.00516
CCOC(=O)Cn1c(CN2CCOCC2)nc2c1c(=O)[nH]c(=O)n2C 0.00569
CCc1cccc(NC(=O)CN(C)S(=O)(=O)c2cccc3nsnc23)c1 0.0056
O=C(Cn1ncc2c(=O)oc3ccccc3c21)Nc1nc2ccccc2s1 0.00615
Cn1c(SCc2ccccc2)nnc1C1CCCNC1 (stereo not given) 0.00512
Cc1c(NC(=O)c2ccc(COc3ccc4ccccc4c3)o2)c(=O)n(-c2ccccc2)n1C 0.0029
CCOc1ccccc1-n1c(SCC(=O)NCc2ccco2)nnc1-c1ccncc1 0.00499
COc1ccc(/C=N/n2cnnc2SCc2ccc(OC)cc2)cc1 0.00577
CCN(CCCNC(=O)C1CCCN(S(=O)(=O)c2cnc[nH]2)C1)c1ccccc1 (stereo not given) 0.00623
COc1cc(Cn2c(-c3nonc3N)nc3ccccc32)ccc1C 0.00556
C(/CCc1ccccc1)=N\n1cnnc1 0.00355
Clc1ccc(OCCCn2cncn2)cc1Cl 0.00702
Cn1c(=O)c2c(nc(CN3CCc4ccccc4C3)n2Cc2cccc(Cl)c2)n(C)c1=O 0.00753
c1ccc(N=P(c2nc3ccccc3o2)(N2CCOCC2)N2CCOCC2)cc1 0.00625
CN1C(=O)C(O)(CC(=O)c2ccc(F)cc2)c2cc(Br)ccc21 (stereo not given) 0.0055
O=C(c1ccc(Br)cc1)N1CCN(S(=O)(=O)c2ccccc2)CC1 0.00631
O=C(CN1CCN(C2CCCCC2)CC1)Nc1ccccc1-c1ccccc1 0.00596
CC1CCCC(N2CCN(C(=O)c3ccc(F)cc3)CC2)C1 (stereo not given) 0.00721
O=C(Nc1ccccc1C(=O)N1CCOCC1)c1cccc(S(=O)(=O)N2CCCC2)c1 0.00695
O=C(Nc1cc(C(F)(F)F)ccc1Cl)C1CCN(c2nnc(-n3cccc3)s2)CC1 0.00662
CC(C)c1ccc(C(O)c2cnc(C(C)C)n2C)cc1 (stereo not given) 0.00678
CCOc1cccc(-c2nnc3n2N=C(c2cc(OC)ccc2OC)CS3)c1 0.00667
CCOC(=O)N1CCC(N2C(=O)c3ccccc3C2Nc2cccnc2)CC1 (stereo not given) 0.00694
CCn1ncc(C2=NOC(C(=O)Nc3ccc4c(c3)OCO4)C2)c1C (stereo not given) 0.00345
O=C(NCc1nc2ccccc2[nH]1)c1ccco1 0.00592
C=CCSc1nnc(Cc2c(C)[nH]c3ccccc23)o1 0.00499
COCCn1c(CN2CCN(c3ccccc3F)CC2)nc2c1c(=O)n(C)c(=O)n2C 0.00711
O=C(Nc1cccc(NC(=O)c2ccco2)c1)c1ccc2c(c1)OCO2 0.00264
CCOC(=O)N1CCN(Cc2nc3c(c(=O)[nH]c(=O)n3C)n2Cc2cc(C)ccc2C)CC1 0.00433
